# According to PubChem BioAssay AID652054 (National Center for Advancing Translational Sciences (NCATS), 2013):
# Among all 360,000 compounds or so, about 9,100 (2.5%) were called active. Inconclusive results (about 4%) are left out. Rule as the data show it: active = max response below about -50%; inconclusive = no clear call, values can overlap the other calls; inactive = above that. For the sample, actives were picked, then their nearest neighbours and some compounds at random.
# Molecular target: D(3) dopamine receptor (Homo sapiens) (UniProt P35462)
# Sequence (P35462 whole entry, looked up): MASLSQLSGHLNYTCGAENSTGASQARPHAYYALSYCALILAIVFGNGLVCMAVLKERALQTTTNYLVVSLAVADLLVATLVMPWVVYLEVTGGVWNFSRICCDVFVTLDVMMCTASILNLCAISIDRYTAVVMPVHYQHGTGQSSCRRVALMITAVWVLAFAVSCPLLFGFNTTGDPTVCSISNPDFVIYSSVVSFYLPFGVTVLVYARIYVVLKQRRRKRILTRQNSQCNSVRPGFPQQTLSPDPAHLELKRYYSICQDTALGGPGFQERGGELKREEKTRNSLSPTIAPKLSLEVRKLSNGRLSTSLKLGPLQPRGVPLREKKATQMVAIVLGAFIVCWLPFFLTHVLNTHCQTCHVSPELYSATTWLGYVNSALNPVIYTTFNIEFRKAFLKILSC
# Experiment: qHTS of D3 Dopamine Receptor Antagonist: qHTS
# Conditions: D3R cells, DiscoveRx beta-arrestin luminescence, antagonist mode; stronger effect = lower value
# Procedure, shortened: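 Cells plated overnight at 1500 cells/well, then exposed to library compounds with dopamine controls for 90 minutes at 37 degrees C. DiscoveRx reagent added for 30–60 minutes at room temperature; luminescence read, quantitative HTS format.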
# % is scaled to controls: 0 for no effect and ±100 for the full control effect.
row,SMILES,"max response, negative = inhibition"
1,Clc1ccc(-n2nnnc2CN2CCCCC2)cc1Cl,-19.7% (inactive)
2,OC[C@@H]1CN(Cc2ccc(-c3ccccc3)cc2)C[C@H](n2cnc3c(NC4CCCC4)ncnc32)O1,36% (inactive)
3,Cn1c(CNC(=O)c2ccco2)nnc1SCC(=O)N1CCN(c2ccccc2)CC1,9.96% (inactive)
4,COc1ccc(NC(=O)C2CCC(CNC(=O)[C@@H]3Cc4ccccc4CN3)CC2)cc1 (stereo not given in full),-8.86% (inactive)
5,Cc1ccc(S(=O)(=O)N2C[C@H]3n4c(=O)ccc(=O)n4C[C@H](OC(=O)NC4CCCC4)[C@@]3(O)C2)cc1,10.7% (inactive)
6,O=S1(=O)CC(N2CCN(CCO)CC2)CN1C1CCCC1 (stereo not given),8.42% (inactive)
7,COc1cc2c(cc1OC)C(Nc1ccc(S(N)(=O)=O)cc1)=NC(C)(C)C2,3.38% (inactive)
8,COc1cc(C)c(S(=O)(=O)N2CCOCC2)c(C)c1C,0.216% (inactive)
9,Oc1ccc(Br)cc1/C=N/Nc1ccccn1,-57.7% (active)
10,CCCCN(C)CCC(=O)Nc1ccc(Cl)cc1,-52.6% (active)
11,CCOC(=O)[C@]12CCC=C1N(Cc1ccccc1)C(=O)[C@H](CC(=O)N1CCCC1)C2,-17.7% (inactive)
12,COc1ccc(CS(=O)/C(Cl)=C(/Cl)C(=O)Nc2ccc(OC)nc2)cc1 (stereo not given),-91.9% (active)
13,N#Cc1c(-c2cccs2)nc(SCC(=O)c2ccc(Br)cc2)[nH]c1=O,4.64% (inactive)
14,COC(=O)C(C)n1cnc2c(nnn2-c2ccc(F)cc2)c1=O (stereo not given),0% (inactive)
15,CN(Cc1c(F)cccc1Cl)C(=O)COC(=O)Cn1cnc2ccccc2c1=O,16% (inactive)
16,O=C(C[C@H]1CC[C@@H](NC(=O)c2ccncc2)[C@@H](CO)O1)NCC1CC1,12.2% (inactive)
17,CN(C)C(CNC(=O)c1cccc(S(=O)(=O)N2CCc3ccccc3C2)c1)c1ccccc1 (stereo not given),-80.6% (active)
18,Cc1ccccc1N1CCN(S(=O)(=O)c2ccc3ccccc3c2)CC1,-28.5% (inactive)
19,CCOC(=O)C1Sc2[nH]c(=O)sc2C(c2ccc(Cl)cc2)C1C(=O)OCC (stereo not given),-67.4% (active)
20,CCOC(=O)CNC(=O)CSc1nnc(-c2cccc(OC)c2)n1CC,0% (inactive)
21,Cc1cccc(NC(=O)/C=C/c2ccc3c(c2)OCO3)n1,-14.5% (inactive)
22,COc1ccc(CNC(=O)C[C@H]2C[C@H](C(=O)N3CCOCC3)[C@@]3(CCC4CCCC4)c4[nH]c5ccc(Cl)cc5c4CCN3C2=O)cc1OC,-63% (active)
23,COc1ccc(NC(=O)CCN2CCCC2)c(OC)c1,-50.5% (active)

row,SMILES,"max response, negative = inhibition"
1,CCOC(=O)[C@]12CCCC=C1N(CCC1=CCCCC1)C(=O)[C@H](CC(=O)NCCCCc1ccccc1)C2,-12.8% (inactive)
2,COc1ccccc1CN1CCN(Cc2cc(OC)c(OC)cc2OC)CC1,-21.9% (inactive)
3,Cc1ccccc1-c1ccc2c(c1)O[C@@H](CN(C)Cc1ccc(C(=O)O)cc1)[C@@H](C)CN([C@H](C)CO)S2(=O)=O,17.1% (inactive)
4,CCNC(=O)C1(C)CCCN(Cc2noc(-c3ccccc3OC)n2)C1 (stereo not given),23.6% (inactive)
5,O=C(O)c1ccc(/C=C2\SC(=S)N(NC(=O)c3ccc(Br)cc3)C2=O)cc1,-21.3% (inactive)
6,N#C/C(=C(/O)Cc1cccc2ccccc12)c1nc2ccccc2s1,-26.8% (inactive)
7,CCOC(=O)c1cc(NC(=O)c2cccnc2)ccn1,-0.585% (inactive)
8,COc1ccc(CC(=O)NCC(=O)N/N=C/c2cc(Br)ccc2OC)cc1,20.7% (inactive)
9,Cn1c(=O)c2cc(NC(=O)NCCc3cccs3)ccc2n1Cc1cccc(C(F)(F)F)c1,18.7% (inactive)
10,O=C(c1ccc(CS(=O)Cc2ccccc2Cl)o1)N1CCN(c2ccccc2)CC1 (stereo not given),2.17% (inactive)
11,Nc1cccc(-c2cncc(N3CCN(Cc4ccccn4)CC3)n2)c1,-4.86% (inactive)
12,COc1ccc(-c2[nH]nc3c2C(c2ccncc2)C(C#N)=C(N)O3)cc1 (stereo not given),-18.7% (inactive)
13,CC(=O)NC1C(OCc2ccccc2)OC(COC(C)=O)C(OC(C)=O)C1OC(C)=O (stereo not given),-50.8% (active)
14,CC1(C(=O)Nc2ccc3c(c2)OCCO3)CSCC(=O)N1CCOc1ccccc1 (stereo not given),-1.68% (inactive)
15,CCc1nnc(NC(=O)CCC(=O)NCc2ccccc2OC)s1,14.9% (inactive)
16,Cc1cccc(CS(=O)(=O)c2ncc(Cl)c(C(=O)Nc3ccc(F)cc3)n2)c1,-105% (active)
17,CC(=O)Nc1ccc(C=Cc2ccc([N+](=O)[O-])cc2)cc1,-0.898% (inactive)
18,COc1ccc(S(=O)(=O)/N=C2\C=C(NS(=O)(=O)c3ccccc3)C(=O)c3ccccc32)cc1,-59.6% (active)
19,Cc1nnc(SCCCn2c(N3CCCCC3)nc3c2c(=O)[nH]c(=O)n3C)s1,17.6% (inactive)
20,CC(=O)N1CCN(Cc2cc(=O)oc3cc(C)ccc23)CC1,10.4% (inactive)
21,Cc1ccc(-c2ccc(/C=C(\C#N)C(N)=S)o2)c([N+](=O)[O-])c1,-5.05% (inactive)
22,CCNC(=S)Nc1ccc2c(c1)c(=O)n(C)n2Cc1ccc(Cl)cc1,8.41% (inactive)
